Here are results for 4 compounds from PubChem BioAssay AID916 (National Center for Advancing Translational Sciences (NCATS), 2007).

The test in a line: Confirmation Concentration-Response Assay for Cell signaling CRE-BLA (Fsk stim). The text has this: NIH Molecular Libraries Screening Centers Network [MLSCN] NIH Chemical Genomics Center [NCGC] MLSCN Grant: 1X01MH079867-01 Assay Provider: Marshall W. Nirenberg, U.S. National Heart, Lung and Blood Institute CRE beta-lactamase Assay Overview Memories persist for different lengths of time, from seconds or minutes to a lifetime. There are two kinds of memory: short-term memory (STM) and long-term memory (LTM). STM lasts for minutes to hours, which maybe mediated by modifications of molecules involved in synaptic functions. LTM lasts for days or longer, and may be due to the formation of new synapses or restructuring of existing synapses. LTM, but not STM, requires gene transcription and synthesis of proteins. CREB (cyclic-AMP Responsive Element Binding Protein) is one of the candidates plays an important role for enhancement of some types of LTM. CREB, a family of transcription factors, regulates the transcription of genes containing cAMP Responsive Elements (CRE). CRE is a nucleotide sequence often found in the promoter regions of genes that are binding sites for CREB. Using a beta-lactamase reporter-gene under control of cAMP responsive element, a cell-based assay [CellSensor(TM) CRE-bla CHO developed by Invitrogen Corp.] was used to measure forskolin-induced signaling. The selected compounds were measured for their ability to modulate positively the action of EC10 NKH 477, a water soluble forskolin, on reporter gene activity. Compounds were screened in a titration series in 1536-well format. Positive modulators were identified based on the AC50 values derived from the screening data.
NCGC Assay Protocol Summary 2000 cells/5uL in Opti-MEM medium containing 0.5% dialyzed FBS, 0.1 mM NEAA, 1 mM sodium pyruvate and 10 mM HEPES was dispensed into 1536-well plates and cells were cultured at 37 degrees Celsius overnight. Next day 23 nL of compounds or DMSO were delivered to each well using a pin tool, and 1uL of EC10 level of NKH 477, or EC100 level of IBMX, a PDE inhibitor, in the present of NKH 477, or assay medium was added. And then the plates were incubated at 37 degrees Celsius for 3 hours. 1 uL of CCF4-dye mixture was added to each well. After incubated at room temperature for 2 hours the plates were measured on an EnVision plate reader at Excitation 405nm, Emission1=460nm and Emission 2=530nm. The %Activity was determined from the ratio of 460nm/530nm. Keywords: NIH Roadmap, MLSCN, MLSMR, qHTS, NCGC, CRE, beta-lactamase reporter-gene assay.

Structures are written as SMILES. Records with an inconclusive call do not appear. The source made the active and inactive calls. Calls follow the shape of the dose curve; as a rule, active = well fitted activation curve with a large enough effect in the signal ratio, with a control signal flat (not every such curve was filed as active); inconclusive = small, poorly fitted or top-dose-only effect, or a change in a side signal; inactive = flat fitted curve, though single readings scatter; the % refers to the signal ratio.

Turning to `Cn1c(C(=O)N2CCC3(CC2)OCCO3)cc2c(=O)n(C)c3ccccc3c21`, the Potency was 25.1 µM (active).
In the case of `CC(C)C(=O)N1CCN(CCN=Cc2c(O)n(C)c(=O)n(C)c2=O)CC1` it was “inactive”.
In the case of `COc1cc2c(c(OC)c1OC)-c1ccc(OC)c(=O)cc1[C@@H](NC(C)=O)CC2`, the Potency was 5.01 µM (active).
On to `Cn1c(O)c(C=NCCOc2ccc(Cl)cc2)c(=O)n(C)c1=O`, for which the Potency is 15.8 µM (active).
